Measurements reported in PubChem BioAssay (NCATS).
Inconclusive results are not listed. Active and inactive are the calls of the source. Calls follow the shape of the full dose curve.

Target: Peroxisome proliferator-activated receptor delta (Homo sapiens) (UniProt Q03181)
Test: qHTS assay for small molecule agonists of peroxisome proliferator-activated receptor delta signaling (AID 588534)
Details: HEK293T PPARdelta-UAS-bla, beta-lactamase ratio, 18 h; series mostly up to 76.7 µM
Outline: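 Cells carrying a PPAR-delta beta-lactamase reporter were treated with compounds for 18 h at 37 °C in agonist mode. CCF4 fluorescence was read after 2 h; EC50 and efficacy from Hill fits.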

Chain of Peroxisome proliferator-activated receptor delta (Homo sapiens) (Q03181 whole entry, looked up): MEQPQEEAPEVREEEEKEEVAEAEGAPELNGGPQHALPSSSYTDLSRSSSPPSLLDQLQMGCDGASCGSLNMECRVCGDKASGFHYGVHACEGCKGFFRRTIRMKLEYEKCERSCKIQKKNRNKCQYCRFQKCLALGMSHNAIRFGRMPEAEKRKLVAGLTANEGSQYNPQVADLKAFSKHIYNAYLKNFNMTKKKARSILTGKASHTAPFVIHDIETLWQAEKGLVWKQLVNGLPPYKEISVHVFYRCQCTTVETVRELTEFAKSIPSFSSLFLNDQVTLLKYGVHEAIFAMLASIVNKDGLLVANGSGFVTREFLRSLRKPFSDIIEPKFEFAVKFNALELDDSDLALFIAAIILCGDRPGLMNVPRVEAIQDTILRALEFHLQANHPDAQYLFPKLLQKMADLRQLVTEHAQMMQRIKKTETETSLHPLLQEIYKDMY

Compound	outcome
c1ccsc1	inactive
OC/C(Br)=C(\Br)CO	inactive
c1cc2c3c(c1)ccc1cccc(c13)C2	inactive
CC(C)(C)c1ccc(OCC2CO2)cc1 (stereo not given)	inactive
O=C(O)c1ccc(C(=O)O)cc1	inactive
O=CC(=O)c1ccccc1	inactive
O=C1CCCC/C=C/CCCCCCCCCO1	inactive
O=C(O)/C=C/c1ccc(/C=C/C(=O)O)cc1	inactive
CC(=O)Nc1ccccc1C	inactive
CC(=O)Nc1ccc(C)cc1	inactive
OCC(CBr)(CBr)CBr	inactive
Clc1nc2ccccc2nc1Cl	inactive
CCOC(C)=O	inactive
CCCCN(CCCC)CCCCCCN(CCCC)CCCC	inactive
CCCCC/C=C\C/C=C\CCCCCCCC(=O)OC	inactive
BrC(Br)C(Br)Br	inactive
O=C(Cl)c1ccc(C(=O)Cl)cc1	inactive
CC1(C)C(=O)NC(=O)N1CO	inactive
CCCCCCCCCCCCN	inactive
CCCCCCCCCCCCCCC1CO1 (stereo not given)	inactive

Compound	outcome
Cl[Si](Cl)(Cl)c1ccccc1	inactive
Cc1cccc2cccnc12	inactive
CC(=O)OC1CCC(C(C)(C)C)CC1 (stereo not given)	inactive
NS(=O)(=O)O	inactive
Clc1nc(Cl)c(Cl)c(Cl)c1Cl	inactive
CCCCCCCC/C=C\CCCCCCCC(=O)O	inactive
OB(O)O	inactive
Cc1ccc2ccccc2c1[N+](=O)[O-]	inactive
CCCCCCCC[Si](OCC)(OCC)OCC	inactive
COC(OC)(C(=O)c1ccccc1)c1ccccc1	inactive
CC(=O)C1(C)CC2=C(CCCC2(C)C)CC1C (stereo not given)	inactive
O=[N+]([O-])c1cc(N(CCO)CCO)ccc1NCCO	inactive
Clc1cc(Cl)c(Cl)cc1Cl	inactive
CCC(C)c1ccccc1O (stereo not given)	inactive
Nc1ccccc1S(=O)(=O)O	inactive
Nc1c(Cl)cc(Cl)cc1Cl	inactive
Cc1cccc(C)c1[N+](=O)[O-]	inactive
CC(=O)CC(=O)Nc1ccccc1	inactive
CCOC(=O)OCC	inactive
CC1=C2[C@@H]([C@H](C)CC[C@H]2/C=C(\C)C(=O)O)[C@H](O)C1	inactive
